Test systems include HCT-15 colon; HT29 colon; SNB-75 CNS; SNB-19 CNS; U251 CNS; PC-3 prostate; SK-MEL-5 melanoma; UACC-62 melanoma; LOX IMVI melanoma; SK-MEL-28 melanoma; SK-MEL-2 melanoma; SN12C renal; UO-31 renal; TK-10 renal; ACHN renal; CAKI-1 renal; CCRF-CEM leukemia; MOLT-4 leukemia; A498 renal.
Holding throughout (assay): NCI-60 one-dose screen, 48 h (100 = growth as untreated, 0 = no growth, -100 = all killed)
What all share (details): 10 µM unless noted

The panel holds about 83,000 compounds, 20% with a hit somewhere; the sample as a whole holds those more often.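 In brief: 96-well plates, 48 h treatment, single concentration, percent growth endpoint.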 Values without a mark were called inactive. Calls of active or inactive are those of the source. Rule for the calls: active = growth percent below 10; inactive = the rest.

Turning to `COc1cccc(/C=C/C(=O)c2sc(Nc3ccc(O)cc3)nc2C)c1`, the growth in the experiment with HCT-15 colon was 83.7%; in the experiment with HT29 colon it was 82%; in the experiment on SNB-75 CNS, 84.1%; in the experiment with SNB-19 CNS, 95.1%; in the experiment with U251 CNS, 89.6%; with PC-3 prostate, 85.9%. For the same compound, the growth in the experiment with SK-MEL-5 melanoma was 95.4%; in the experiment on UACC-62 melanoma, 94.4%; in the experiment on LOX IMVI melanoma it was 87.5%; in the experiment on SK-MEL-28 melanoma, 102%; in the experiment with SK-MEL-2 melanoma it was 79.9%; with SN12C renal, 86.2%. Moreover, the growth in the experiment on UO-31 renal was 62%; in the experiment on TK-10 renal, 114%; in the experiment with ACHN renal, 98.1%; in the experiment with CAKI-1 renal it was 105%; in the experiment with CCRF-CEM leukemia, 13.3%; in the experiment with MOLT-4 leukemia it was 30.8%.

For `COC(=O)c1cc(-c2cccs2)c(C#N)c(N)c1C#N`, the growth in the experiment with HCT-15 colon was 101%; with HT29 colon, 106%; in the experiment with SNB-75 CNS, 83.4%; in the experiment with SNB-19 CNS, 97.1%; with U251 CNS, 95.5%; in the experiment on PC-3 prostate, 95.5%. Besides, the growth was 102% in the experiment with SK-MEL-5 melanoma; 99.3% in the experiment on UACC-62 melanoma; 99% with LOX IMVI melanoma; 114% in the experiment on SK-MEL-28 melanoma; 112% in the experiment with SK-MEL-2 melanoma; 102% in the experiment on SN12C renal. Besides, the growth in the experiment with UO-31 renal is 92.7%; in the experiment on TK-10 renal, 116%; with ACHN renal, 107%; in the experiment on A498 renal, 104%; in the experiment with CCRF-CEM leukemia, 92.5%; with MOLT-4 leukemia, 98.1%.

Take `CCN(C(=O)c1cc2ccccc2[nH]1)[C@H]1CCC[C@@H](NCc2ccc(OC)cc2)C1`: the growth in the experiment on HCT-15 colon is 81%; with HT29 colon, 76.2%; in the experiment on SNB-75 CNS, 80.6%; in the experiment on SNB-19 CNS, 91.3%; with U251 CNS it was 101%; with PC-3 prostate, 88.5%. The growth is 91.2% in the experiment with SK-MEL-5 melanoma; 95.6% with UACC-62 melanoma; 89% in the experiment with LOX IMVI melanoma; 98.3% in the experiment with SK-MEL-28 melanoma; 100% in the experiment on SK-MEL-2 melanoma; 92.2% with SN12C renal. Further, the growth in the experiment on UO-31 renal was 66%; with TK-10 renal it was 81%; in the experiment on ACHN renal, 94.7%; in the experiment on CAKI-1 renal, 96%; in the experiment with CCRF-CEM leukemia, 102%; in the experiment on MOLT-4 leukemia it was 70.2%.

`COc1ccc(C(=O)/C=C/c2cccc([N+](=O)[O-])c2)c(OC)c1`: the growth with HCT-15 colon was -47.2% (active); with HT29 colon, -3.14% (active); in the experiment on SNB-75 CNS, 35.2%; in the experiment with SNB-19 CNS, 17%; in the experiment with U251 CNS it was -16.2% (active); in the experiment on PC-3 prostate, 33.3%. Also, the growth is 41.4% in the experiment on SK-MEL-5 melanoma; 31.5% in the experiment with UACC-62 melanoma; -73.3% (active) in the experiment with LOX IMVI melanoma; 69.4% with SK-MEL-28 melanoma; 72.4% in the experiment with SK-MEL-2 melanoma; 8.76% (active) with SN12C renal. In addition, the growth in the experiment on UO-31 renal is -13% (active); in the experiment on TK-10 renal, 50%; in the experiment with ACHN renal it was -43.5% (active); in the experiment on CAKI-1 renal, 24.8%; in the experiment on CCRF-CEM leukemia, 5.85% (active); with MOLT-4 leukemia, 7.24% (active).

On to `Cc1ccc(S(=O)(=O)NCCCNc2nccc(-c3c(-c4ccccc4)nc4sccn34)n2)cc1`, for which the growth in the experiment with HCT-15 colon is 47%; in the experiment on HT29 colon, 18.5%; with SNB-75 CNS, 48.4%; with SNB-19 CNS it was 75.4%; with U251 CNS it was 63.1%; in the experiment with PC-3 prostate, 30.9%. The growth with SK-MEL-5 melanoma is 45%; in the experiment with UACC-62 melanoma, 36.5%; with LOX IMVI melanoma it was 32.6%; in the experiment with SK-MEL-28 melanoma it was 78.5%; in the experiment on SK-MEL-2 melanoma it was 82.9%; with SN12C renal it was 48.1%. Moreover, the growth is 33.9% in the experiment with UO-31 renal; 85.8% in the experiment on TK-10 renal; 37.7% in the experiment on ACHN renal; 47.3% in the experiment with CAKI-1 renal; 18.5% in the experiment on CCRF-CEM leukemia; 43.5% in the experiment with MOLT-4 leukemia.

In the case of `O=C(Nc1ccc(OCc2nnc(-c3ccc(Cl)cc3)o2)c(F)c1)Nc1ccc(Cl)c(Cl)c1`, the growth in the experiment on HCT-15 colon is 48.4%; in the experiment with HT29 colon it was 32.8%; in the experiment on SNB-75 CNS it was 6.81% (active); in the experiment with SNB-19 CNS, 71.8%; with U251 CNS, 46.8%; in the experiment on PC-3 prostate, 44.4%. Also, the growth in the experiment with SK-MEL-5 melanoma is 75.6%; with UACC-62 melanoma it was 60.9%; in the experiment with LOX IMVI melanoma, 24.5%; in the experiment with SK-MEL-28 melanoma, 61.5%; in the experiment with SK-MEL-2 melanoma, 81.5%; in the experiment with SN12C renal, 90.9%. In addition, the growth is 56.3% with UO-31 renal; 77.5% with TK-10 renal; 3.37% (active) in the experiment on ACHN renal; 67.9% in the experiment on A498 renal; 51.7% in the experiment on CCRF-CEM leukemia; 45.2% in the experiment on MOLT-4 leukemia.

For `O=C(CCl)NCCNc1nccc(Nc2ccc(S(=O)(=O)Nc3ccccn3)cc2)n1`, the growth is 4.99% (active) with HCT-15 colon; 4.37% (active) in the experiment on HT29 colon; 32.5% with SNB-75 CNS; 17.4% with SNB-19 CNS; -68.1% (active) with U251 CNS; 36.3% in the experiment on PC-3 prostate. Further, the growth in the experiment on SK-MEL-5 melanoma is -41.6% (active); with UACC-62 melanoma it was 5.42% (active); in the experiment with LOX IMVI melanoma it was -64.1% (active); with SK-MEL-28 melanoma, 38%; in the experiment with SK-MEL-2 melanoma it was 32.8%; in the experiment with SN12C renal, 13.5%. Further, the growth with UO-31 renal is 47.4%; in the experiment with TK-10 renal, 50%; in the experiment on ACHN renal, 25.6%; in the experiment with CAKI-1 renal, 10.3%; in the experiment on CCRF-CEM leukemia it was 12.3%; in the experiment on MOLT-4 leukemia, 23.8%.

As to `CC(C)C[C@H](NC(=O)Cn1ccc(NCc2ccccc2)cc1=O)B(O)O`, the growth with HCT-15 colon is 23.5%; with HT29 colon, -15.2% (active); with SNB-75 CNS, 56.9%; in the experiment with SNB-19 CNS, 42.2%; in the experiment with U251 CNS, 44.6%; in the experiment on PC-3 prostate it was 49.2%. In addition, the growth in the experiment with SK-MEL-5 melanoma was -9.84% (active); in the experiment on UACC-62 melanoma, 4% (active); with LOX IMVI melanoma it was -65.5% (active); in the experiment on SK-MEL-28 melanoma, 27.4%; in the experiment with SK-MEL-2 melanoma, -6.74% (active); in the experiment on SN12C renal it was 31.2%. Besides, the growth in the experiment on UO-31 renal was -40.5% (active); in the experiment with TK-10 renal, -10.7% (active); in the experiment on ACHN renal, 9.74% (active); in the experiment with A498 renal, -20.9% (active); in the experiment on CCRF-CEM leukemia, 2.78% (active); in the experiment on MOLT-4 leukemia, -10.3% (active).

(Values after PubChem BioAssay (NCI).)
